From PubChem BioAssay AID1440 (NMMLSC, 2008)
In all, about 220,000 compounds went through this assay and fewer than 10 were called active. Roughly 92% stayed inconclusive and do not appear here. The rule behind the calls is not given here. Only a sample is shown.

These molecules were tested against Guanine nucleotide-binding protein G(o) subunit alpha (Homo sapiens) + Regulator of G-protein signaling 19 (Homo sapiens) (UniProt P09471+P49795) (assay: modulators of human RGS19-Gαo interaction – biochemical, multiplexed bead flow cytometry (AID 1440;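 note: fluorescent Galpha o activated by aluminum fluoride binding bead-coupled RGS19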)). Details: RGS19-Galphao binding, at 10 µM.
Guanine nucleotide-binding protein G(o) subunit alpha (Homo sapiens) + Regulator of G-protein signaling 19 (Homo sapiens), sequence (P09471 whole entry, looked up): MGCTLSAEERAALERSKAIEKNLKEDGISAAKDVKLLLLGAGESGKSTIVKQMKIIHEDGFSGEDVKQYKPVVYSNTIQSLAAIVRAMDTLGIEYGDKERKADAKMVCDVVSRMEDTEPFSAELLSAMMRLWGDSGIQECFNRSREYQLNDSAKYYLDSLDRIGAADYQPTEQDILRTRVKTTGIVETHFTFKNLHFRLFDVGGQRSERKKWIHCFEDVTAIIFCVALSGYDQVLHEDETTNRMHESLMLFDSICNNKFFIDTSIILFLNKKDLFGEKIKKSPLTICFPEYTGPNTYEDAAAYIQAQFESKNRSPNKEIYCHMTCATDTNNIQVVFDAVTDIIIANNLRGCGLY
Guanine nucleotide-binding protein G(o) subunit alpha (Homo sapiens) + Regulator of G-protein signaling 19 (Homo sapiens), sequence (P49795 whole entry, looked up): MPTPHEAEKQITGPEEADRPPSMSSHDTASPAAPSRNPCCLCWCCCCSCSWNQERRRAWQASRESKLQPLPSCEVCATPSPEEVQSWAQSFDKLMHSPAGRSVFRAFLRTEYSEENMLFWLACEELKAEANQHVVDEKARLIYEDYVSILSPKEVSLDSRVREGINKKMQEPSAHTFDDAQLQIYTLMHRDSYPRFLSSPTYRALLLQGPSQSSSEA
In the case of `COC(/C=C/Nc1ccc(C)cc1)=C(C#N)C#N`, the binding response (% of control) was 71.7%. Work on `COc1ccccc1/C=C/C(=O)OCC(=O)c1c(N)n(C)c(=O)n(C)c1=O` yielded a binding response (% of control) of 109%. With `CCN(CC(=O)Nc1ccccc1OC)C(=O)C1CC2C=CC1C2` (stereo not drawn) the binding response (% of control) was 180%. In the case of `CCN(CC)C(=O)c1sc(NC(=O)c2cccnc2)c(C(=O)OC)c1C`, the binding response (% of control) was 128%. `CN1C(=O)C2(N=c3ccccc3=N2)c2ccccc21` showed a binding response (% of control) of 103%. With `CS(=O)(=O)N1CCN(C(=O)c2cc(-c3cccs3)nc3ccccc23)CC1` the binding response (% of control) was 103%. `O=C(O)c1cc(-c2ccccn2)n[nH]1` showed a binding response (% of control) of 106%. Molecule `Cc1cc(C)cc(-n2c(C)c3c(C)nnc(C)c3c2C)c1` has a binding response (% of control) of 121%. `OC1C2(Cc3ccccc3)CN3CCN(C2)CC1(Cc1ccccc1)C3` (stereo not drawn) showed a binding response (% of control) of 71.2%. For `COc1cc(S(=O)(=O)NCCc2ccc3c(c2)OCO3)ccc1-n1cnnn1`, the binding response (% of control) was 25.7%. With `COC(=O)c1ccccc1OC(=O)c1ccc(Br)o1` the binding response (% of control) was 102%. Work on `CC(C)CNC(=O)COC(=O)c1ccc(Cl)c(S(N)(=O)=O)c1` yielded a binding response (% of control) of 107%. Molecule `O=C(Nc1ccccc1N1CCOCC1)c1cccc([N+](=O)[O-])c1` has a binding response (% of control) of 123%. In the case of `O=C(Nc1cccc(-c2cnc3ccccc3n2)c1)c1ccco1`, the binding response (% of control) was 147%. `COc1ccccc1N(C(C)=O)C1SC(=O)N(c2ccccc2)C1=O` (stereo not drawn) was tested, and the binding response (% of control) was 70.1%. `CCOC(=O)N1CCN(C(=O)CCNS(=O)(=O)c2cc(Br)cnc2N)CC1` gave a binding response (% of control) of 93.9%. With `Cc1ccc(S(=O)(=O)N(Cc2ccccc2)Cc2ccco2)cc1` the binding response (% of control) was 92.7%. For `COc1cc(/C=N/NC(=O)Cc2ccccc2)ccc1Oc1ccc([N+](=O)[O-])cc1[N+](=O)[O-]`, the binding response (% of control) was 107%. Work on `CCOCCCNC(=O)C(c1ccccc1)N(Cc1cccs1)C(=O)CNC(=O)c1ccccc1` (stereo not drawn) yielded a binding response (% of control) of 222%. `O=C1CC2(CON=C2c2ccc(F)cc2)C(=O)N1c1ccc(F)cc1` (stereo not drawn) showed a binding response (% of control) of 72.5%. Molecule `CCOC(=O)C(=O)Nc1ccccc1C(=O)Nc1ccc(OC)cc1` has a binding response (% of control) of 101%. `CCC(C)[C@H](NC(=O)N1CCCC1)C(=O)OC` (stereo partly drawn) was tested, and the binding response (% of control) was 117%. In the case of `COc1ccc(C)cc1S(=O)(=O)N(CC(=O)O)c1ccc(F)cc1`, the binding response (% of control) was 102%. For `CCOC(=O)C1=C(c2ccccc2)OC(N)=C(C#N)C1C(C)C` (stereo not drawn), the binding response (% of control) was 109%. For `CS(=O)(=O)N1CCCC(C(=O)NCCc2ccccc2)C1` (stereo not drawn), the binding response (% of control) was 71.4%. Work on `O=C(NC1(C(F)(F)F)C(=O)Nc2c1c(=O)[nH]c(=O)n2Cc1ccccc1)c1ccc(Cl)cc1` (stereo not drawn) yielded a binding response (% of control) of 108%. Work on `COC(=O)CCN(c1ccccc1)S(=O)(=O)c1ccc(OC)cc1` yielded a binding response (% of control) of 38.5%. In the case of `CNC(=O)c1c(N)sc2c1CCCCC2`, the binding response (% of control) was 60.7%. In the case of `COC(=O)c1ccccc1NC(=S)NC(=O)COc1ccc(C(C)C)cc1`, the binding response (% of control) was 284%. Molecule `CCNC(=S)NNC(=O)Nc1ccccc1` has a binding response (% of control) of 89.6%. For `COC(=O)c1cn(NC(=O)C2COc3ccccc3O2)c(=O)c2ccccc12` (stereo not drawn), the binding response (% of control) was 40.7%. `O=C(COc1ccc2ccccc2c1)Nc1cccc2cccnc12` gave a binding response (% of control) of 110%. With `COc1ccc(NC(=O)CCNS(=O)(=O)c2ccc(Br)s2)cc1` the binding response (% of control) was 110%. For `Cc1ccc(S(=O)(=O)N2CC3(C)CN(S(=O)(=O)c4ccc(C)cc4)CC(C)(C2)C3=O)cc1`, the binding response (% of control) was 103%. `Cc1cc(C)nc(SCC(=O)Nc2ncc3c(n2)CC(C)(C)CC3=O)n1` showed a binding response (% of control) of 62.4%. In the case of `Cc1cc(NC(=O)Cn2c(=O)c3c(ncn3CCC(C)C)n(Cc3ccccc3)c2=O)no1`, the binding response (% of control) was 106%. With `O=c1c(Cc2ccc(Cl)cc2Cl)c(O)ccn1Cc1ccc(Cl)cc1` the binding response (% of control) was 97.7%. `CCOc1c2ccc(C(=O)NCc3ccc(OC)cc3)cc2nn1CCOC` was tested, and the binding response (% of control) was 92.2%. For `O=C(Nc1cccnc1)C1CCCN1S(=O)(=O)c1ccc(Cl)c(Cl)c1` (stereo not drawn), the binding response (% of control) was 114%. `COc1ccccc1CNc1ccc(C(=O)O)cc1` gave a binding response (% of control) of 121%. `COc1ccc(OC)c(C2C(C#N)=C(N)Oc3c2c(C)nn3-c2cccc(Cl)c2)c1` (stereo not drawn) gave a binding response (% of control) of 96.4%. In the case of `Cc1ccc2c(CN3CCN(CCO)CC3)cc(=O)oc2c1C`, the binding response (% of control) was 111%. In the case of `CCN1CCCC1CNC(=O)C(NC(=O)C1CCC(C)CC1)C(C)C` (stereo not drawn), the binding response (% of control) was 107%. Work on `O=C(CN1C(=O)S/C(=C/c2cccs2)C1=O)N1CCOCC1` yielded a binding response (% of control) of 99.9%. `CCOCCCNC(=O)C(c1ccc(Cl)cc1)N(Cc1cccs1)C(=O)CNC(C)=O` (stereo not drawn) gave a binding response (% of control) of 90%. `Cc1ccc(-c2cnc(N)n2C)cc1C` was tested, and the binding response (% of control) was 94.5%. In the case of `CCc1ccc(OC)c(S(=O)(=O)NCCOc2ccccc2)c1`, the binding response (% of control) was 41.2%. With `Fc1ccc(CNC(=S)Nc2ccccc2Cl)cc1` the binding response (% of control) was -28%. Work on `COC(=O)CCC(=O)Nc1cccc(C(=O)Nc2cccc(Cl)c2)c1` yielded a binding response (% of control) of 100%. With `Cc1ccc(NC(=O)c2cc(-n3cnnc3)ccc2Cl)cc1` the binding response (% of control) was 100%. For `CC1(C)CC(=O)C(C(=S)Nc2ccccc2)=C(NCCN2CCOCC2)C1`, the binding response (% of control) was 118%. In the case of `Cc1ccc(Cn2ncn3c(cc4ccccc43)c2=O)cc1`, the binding response (% of control) was 87.2%. With `O=C(NCc1ccco1)C1CCN(S(=O)(=O)N2CCC3(CC2)OCCO3)CC1` the binding response (% of control) was 45.9%. Molecule `CCOc1ccc(C2NC(=O)c3sc(=S)n(-c4ccccc4)c3N2)cc1` (stereo not drawn) has a binding response (% of control) of 87.5%. `Cc1ccccc1-n1nc(C)c2cc(C(=O)N3CCN(S(=O)(=O)c4ccc(Cl)cc4)CC3)sc21` gave a binding response (% of control) of 94.8%. With `O=C(Nc1cccc(C(F)(F)F)c1)c1cc2c(s1)-c1ccccc1OC2` the binding response (% of control) was 119%. Molecule `COc1ccc2cnnc(SCC(=O)Nc3ccccc3)c2c1OC` has a binding response (% of control) of 118%. Work on `CCCCN(CC(=O)Nc1c(C)cccc1CC)C(=O)SCC` yielded a binding response (% of control) of 101%. `Cc1ccc(C)c(Cn2nnc3c(=O)[nH]c(C4CCCN(C(=O)C5CCCCC5)C4)nc32)c1` (stereo not drawn) showed a binding response (% of control) of 109%. `COC(=O)c1cc(OC)c(OC)cc1NC(=O)CCC1CCCC1` was tested, and the binding response (% of control) was 107%. For `COc1ccc(CC(=O)OCc2cc3ccccc3[nH]c2=O)cc1`, the binding response (% of control) was 90.7%. `Cc1cc(NC(=O)c2cnn3c(C(F)(F)F)cc(-c4ccccc4)nc23)no1` showed a binding response (% of control) of 103%. `O=C(CN1C(=O)C2C3C=CC(C3)C2C1=O)Nc1cccc2c1CCCC2` (stereo not drawn) was tested, and the binding response (% of control) was 187%. Work on `Nc1c2c(nc3ccn(Cc4ccccc4)c(=O)c13)CCC2` yielded a binding response (% of control) of 72.4%. In the case of `COC(=O)CSc1nnnn1-c1cccc2ccccc12`, the binding response (% of control) was 106%. `CN(CCCC(=O)NCc1ccco1)S(=O)(=O)c1ccccc1` gave a binding response (% of control) of 98.9%. `Fc1ccccc1OCCSc1nnnn1-c1ccccc1` showed a binding response (% of control) of 25.6%. Work on `O=C(c1ccco1)N1CCC(c2nc(-c3ccc(F)cc3)no2)CC1` yielded a binding response (% of control) of 75.6%. Molecule `COc1ccc(-c2nc(-c3cccs3)c(-c3cccs3)[nH]2)cc1O` has a binding response (% of control) of 102%. `Cc1cccc(NC(=S)NC2CC3CCC(C2)N3Cc2ccco2)c1` (stereo not drawn) gave a binding response (% of control) of 113%. `CC(NC(=O)Nc1ccc(F)cc1F)c1ccncc1` (stereo not drawn) was tested, and the binding response (% of control) was 70.2%. With `CCOc1ccc(-c2c(C(=O)N/N=C/c3ccccc3)nnn2-c2nonc2N)cc1` the binding response (% of control) was 91.3%. For `CCCN(CCC)CCOc1cc(C)ccc1C(C)C`, the binding response (% of control) was 116%. `CC(C)C(CC(=O)NCc1ccco1)c1ccco1` (stereo not drawn) was tested, and the binding response (% of control) was 172%. `CCOc1ccc(NC(=O)CSc2nc3ccccc3c(=O)n2CCNC(C)=O)cc1` was tested, and the binding response (% of control) was 97.9%. Molecule `O=C(NN=C1CCCCC1)c1ccccc1OCc1ccc(F)cc1` has a binding response (% of control) of 118%. `Cc1nc2ccccc2c(=O)n1NC(=O)COc1ccccc1` was tested, and the binding response (% of control) was 103%. `CC(C)(C)NC(=O)c1ccc2nsnc2c1` showed a binding response (% of control) of 141%. With `O=C(Nc1nc(N2C(=O)c3ccccc3C2=O)n(-c2ccccc2)n1)c1ccccc1` the binding response (% of control) was -19.9%. `Cn1c(Cl)cnc1C(O)c1ccccc1` (stereo not drawn) showed a binding response (% of control) of 105%. For `Cc1c(Br)c(C(F)(F)F)nn1CC(=O)N1CCCC1`, the binding response (% of control) was 99.7%. `CCOC(=O)c1[nH]nc(-c2cc(CC)c(O)cc2O)c1-c1cscn1` was tested, and the binding response (% of control) was 56.9%. `CC(=O)N(c1ccc(C(C)C)cc1)C1C=CS(=O)(=O)C1` (stereo not drawn) was tested, and the binding response (% of control) was 103%. With `CCCCC(=O)Nc1nc(C)c(-c2csc(Nc3cc(Cl)ccc3OC)n2)s1` the binding response (% of control) was 148%. Molecule `COc1cccc(OC)c1C(=O)Nc1ccc(NC(=O)c2ccco2)cc1` has a binding response (% of control) of 112%. In the case of `CCOC(=O)C1=C(c2ccccc2)NC(=O)NC1c1ccc(OCC#N)c(OC)c1` (stereo not drawn), the binding response (% of control) was 119%. For `CCOC(=O)C1Cn2c(nc3c(c2=O)C2(CCCC2)Cc2ccccc2-3)S1` (stereo not drawn), the binding response (% of control) was 102%. With `CCOC(=O)N1CCC(NC(=O)CCCN2C(=O)CSc3ncccc32)CC1` the binding response (% of control) was 353%.
